Screening data: PubChem, Broad Institute
In the library only some 2.1% were active in any assay of this set; here they are far more common.
ID4 SMM: ID4 (human) binding | P47928 | small molecule microarray, Flag-ID4 binding, fluorescence F/B | calls only | hit rate 1.2% among 31,000; call rule not given here;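 note: a binder raises fluorescence above local background on the spot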
mut p53 react: re-activators of the mutant p53 pathway; SW480 PUMA-promoter luciferase, p53 mutant reactivation; activation, % at 9.98 µM; hit rate 1.5% among 28,000; in the data active = activation above about 52%
STK33 inh: human STK33 kinase inhibition. Q9BYT3. hit rate 0.44% among 27,000. ADP-Glo luminescence, MBP substrate. AID 2322. inhibition, % at 12.5 µM; in the data active = inhibition above about 20%
Target sequence (Q9BYT3 whole entry, looked up): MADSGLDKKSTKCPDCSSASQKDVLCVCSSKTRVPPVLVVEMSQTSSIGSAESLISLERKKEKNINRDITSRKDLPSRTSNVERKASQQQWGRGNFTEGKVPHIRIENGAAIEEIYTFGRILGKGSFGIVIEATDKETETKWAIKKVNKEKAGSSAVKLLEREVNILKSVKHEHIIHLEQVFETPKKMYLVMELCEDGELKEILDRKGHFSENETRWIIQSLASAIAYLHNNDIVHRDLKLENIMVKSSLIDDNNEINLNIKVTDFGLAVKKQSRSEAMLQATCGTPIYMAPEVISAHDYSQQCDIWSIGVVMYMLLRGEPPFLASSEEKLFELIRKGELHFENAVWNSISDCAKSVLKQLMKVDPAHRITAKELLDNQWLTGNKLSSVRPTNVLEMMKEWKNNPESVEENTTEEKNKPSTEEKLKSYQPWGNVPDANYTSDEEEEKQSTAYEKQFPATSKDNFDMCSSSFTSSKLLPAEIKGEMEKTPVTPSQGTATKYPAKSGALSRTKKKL
* marks the source's active call; other numbers are inactive results.

Results for COc1ccc(NC(=O)COc2c(Cl)c(C)c(Cl)c(C)c2Cl)c([N+](=O)[O-])c1 ?
ID4 SMM: inactive; mut p53 react: 16.9; STK33 inh: -7.3

What do the screens show for `CC(=O)Oc1ccc(NC(=O)COc2cccc(C)c2C)c(C(=O)O)c1`?
ID4 SMM: inactive; mut p53 react: -6.0; STK33 inh: -3.4

How did COc1ccc(S(=O)(=O)NC2CCN(Cc3cccc(OCCO)c3)CC2)cc1 do in these assays?
STK33 inh: 2.2

What do the screens show for `CSc1ccc(C2C(C(=O)c3sc(C)nc3C)C(=O)C(=O)N2Cc2cccnc2)cc1` (stereo not drawn)?
ID4 SMM: active; mut p53 react: 28.2; STK33 inh: -0.9

What do the screens show for `COc1cc(-c2cc(=O)c3c(O)c(OC)c(OC)c(O)c3o2)ccc1O`?
mut p53 react: -52.1; STK33 inh: 65.4*

How did CC(=O)c1cccc(-n2nnnc2SCC(=O)Nc2ccccc2F)c1 do in these assays?
ID4 SMM: inactive; mut p53 react: -5.6; STK33 inh: -2.3

What do the screens show for `COC(=O)CSc1nc(C)cc(C)n1`?
ID4 SMM: inactive; mut p53 react: 0.7; STK33 inh: 2.2

How did Cc1cc(O)c2c(c1)C(=O)c1cccc(O)c1C2=O do in these assays?
ID4 SMM: inactive; STK33 inh: 5.0

What do the screens show for `CCOc1c(O)ccc(C(c2c[nH]c3ccccc23)c2c[nH]c3ccccc23)c1[N+](=O)[O-]`?
ID4 SMM: inactive; mut p53 react: 2.9; STK33 inh: 1.5

How did CC(Oc1ccc(Br)cc1)C(=O)Nc1ccccc1[N+](=O)[O-] (stereo not drawn) do in these assays?
ID4 SMM: inactive; mut p53 react: 9.6; STK33 inh: -0.1

Results for COc1cc(OC)c(NC(=O)CN(C)S(=O)(=O)c2cc(Cl)ccc2Cl)cc1Cl ?
ID4 SMM: inactive; mut p53 react: 29.3; STK33 inh: 0.2

How did CCCc1cc(=O)[nH]c(Nc2nc(C)c3ccc(OC)cc3n2)n1 do in these assays?
ID4 SMM: inactive; mut p53 react: 32.8; STK33 inh: -3.5

Results for O=C(COc1cc(Cl)c(Cl)cc1Cl)Nc1cccnc1 ?
ID4 SMM: inactive; mut p53 react: 116.8*; STK33 inh: -0.8

How did C[C@@H]1CN([C@@H](C)CO)C(=O)CCCn2cc(nn2)CO[C@H]1CN(C)C(=O)c1ccc(N2CCN(C)CC2)cc1 do in these assays?
ID4 SMM: active; mut p53 react: -0.4; STK33 inh: -3.7

Results for O=C(CCCN1C(=O)c2ccccc2C1=O)Nc1ccc(Nc2ccccc2)cc1 ?
ID4 SMM: inactive; mut p53 react: 55.4*; STK33 inh: 4.5

Results for CNC[C@@H]1Oc2ccc(NC(=O)Cc3ccccc3)cc2CC(=O)N([C@H](C)CO)C[C@@H]1C ?
ID4 SMM: inactive; mut p53 react: 8.2; STK33 inh: 2.1

What do the screens show for `CCOC(=O)CSc1nc(-c2ccccc2)nc2sc3c(c12)CCCC3`?
ID4 SMM: inactive; mut p53 react: 4.1; STK33 inh: 3.0

How did C[C@@H]1CN([C@H](C)CO)C(=O)c2cc(NC(=O)c3ccncc3)ccc2O[C@@H](C)CCCCO[C@@H]1CN(C)C(=O)Nc1cccc2ccccc12 do in these assays?
ID4 SMM: active; mut p53 react: -19.5

Results for Cc1ccc(NC(=O)CCN2C(=O)c3ccccc3S2(=O)=O)cc1Cl ?
ID4 SMM: inactive; mut p53 react: 9.7; STK33 inh: -6.6

What do the screens show for `COc1ccc(C(=O)CSc2nc(C)[nH]c2[N+](=O)[O-])cc1Br`?
ID4 SMM: inactive; mut p53 react: 2.2; STK33 inh: 5.4

How did Cc1ccc(N(CC(=O)Nc2cc(Cl)ccc2C)S(C)(=O)=O)cc1C do in these assays?
ID4 SMM: inactive; mut p53 react: 1.9; STK33 inh: -4.0

How did O=C1O[C@@H](c2ccccc2)[C@@H](c2ccccc2)N2[C@@H](c3ccc(OCCO)cc3)[C@]3(C(=O)Nc4ccc(C#CC5=CCCCC5)cc43)[C@@H](C(=O)N3CCN(c4ncccn4)CC3)[C@H]12 do in these assays?
ID4 SMM: inactive; STK33 inh: 7.8

What do the screens show for `CC(=O)c1ccc(NC(=O)CSc2nc(O)c(-c3ccccc3)c(=O)[nH]2)cc1`?
ID4 SMM: inactive; mut p53 react: 28.6; STK33 inh: -3.0

How did O=C(CSc1nnc(-c2cccnc2)n1-c1ccccc1)NCc1ccccc1 do in these assays?
STK33 inh: 1.1

Results for C[C@@H]1CN([C@@H](C)CO)C(=O)Cc2cc(NC(=O)CCCN(C)C)ccc2O[C@@H]1CN(C)C ?
ID4 SMM: inactive; mut p53 react: -1.4

Results for O=C(Nc1ccccc1[N+](=O)[O-])c1cccc(S(=O)(=O)Nc2ccc(I)cc2)c1 ?
ID4 SMM: inactive; mut p53 react: -1.1; STK33 inh: -1.3

How did COC(=O)c1ccccc1NC(=O)NCc1ccc(C(=O)O)cc1 do in these assays?
ID4 SMM: active; mut p53 react: -3.6; STK33 inh: 0.6

How did Nc1ncnc(NCCCN2CCOCC2)c1[N+](=O)[O-] do in these assays?
ID4 SMM: inactive; mut p53 react: -14.6; STK33 inh: -1.0

What do the screens show for `COC(=O)c1ccc(C(=O)OC)c(NC(=O)COc2cc(C)c(C)cc2C)c1`?
ID4 SMM: inactive; mut p53 react: -30.4; STK33 inh: -0.3

How did Cc1ccc(NC(=O)C(=O)NCc2ccccn2)cc1C do in these assays?
ID4 SMM: inactive; mut p53 react: 94.3*; STK33 inh: 1.3

What do the screens show for `O=C(CCn1cnc2ccccc2c1=O)Nc1ccc(F)cc1`?
ID4 SMM: inactive; mut p53 react: 2.2; STK33 inh: -0.2

How did Cc1cc(Cn2ccc(C(F)(F)F)n2)c(C)c(-c2c(C#N)c(N)nc3c2CCCC3)c1 do in these assays?
ID4 SMM: inactive; mut p53 react: 0.3; STK33 inh: -0.3

How did CCc1cccc(OCC(=O)Nc2ccc(OC)cc2[N+](=O)[O-])c1 do in these assays?
ID4 SMM: inactive; mut p53 react: 91.0*; STK33 inh: 1.3

What do the screens show for `COc1cccc(S(=O)(=O)N(C)C[C@H]2Oc3ncc(-c4cccc(C(=O)N(C)C)c4)cc3C(=O)N([C@H](C)CO)C[C@@H]2C)c1`?
ID4 SMM: active; mut p53 react: 3.4

How did COc1ccc(-c2coc3cc(O)cc(O)c3c2=O)cc1 do in these assays?
STK33 inh: 1.9

How did Cc1ccc(OCC(=O)Nc2cccc(-c3nnc(-c4ccccc4)o3)c2)cc1 do in these assays?
ID4 SMM: inactive; mut p53 react: 118.8*; STK33 inh: 6.0

Results for COc1ccc([N+](=O)[O-])cc1NC(=O)CN(c1ccccc1F)S(C)(=O)=O ?
ID4 SMM: inactive; mut p53 react: -11.1; STK33 inh: -0.3

Results for CCOC(=O)c1c(NC(=O)CSc2nnc3ccc4ccccc4n23)sc(C)c1C ?
ID4 SMM: inactive; mut p53 react: -14.4; STK33 inh: -0.2

Results for CCCc1ccc(-c2cc(C(=O)NCc3cnn(C)c3)c3ccccc3n2)cc1 ?
ID4 SMM: inactive; mut p53 react: 105.6*; STK33 inh: -1.0

What do the screens show for `COc1cccc2cc(C(=O)C3C(=O)C(=O)N(Cc4ccco4)C3c3ccc(F)cc3)oc12` (stereo not drawn)?
ID4 SMM: inactive; mut p53 react: -21.9; STK33 inh: 1.0

How did C=C(C)C(=O)Nc1ccc(Oc2ccccc2F)nc1 do in these assays?
ID4 SMM: inactive; mut p53 react: -5.3

What do the screens show for `O=S(=O)(N[C@@H]1CCCN(Cc2ccc(OCCO)cc2)C1)c1cccc2cccnc12`?
ID4 SMM: active; STK33 inh: -8.0
